Measurements reported in PubChem BioAssay.
Active and inactive are the calls of the source.

How the values were obtained:
[1] = tested on: Human papillomavirus type 1a protein E7 (residues 44-93); test: small molecules binding HPV E7 44-93 – biochemical, small-molecule microarray, residues 44-93, 635 nm fluorescence, primary screen (AID 1108); details: fluorescence 635 nm, higher = more signal;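 note: E7 fragment applied at 1 µg/mL in TBST for 1 h at 4 C; score combines spot fluorescence with its signal to noise ratio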
[2] = hepatitis C replication reporter changes, two-sided – Huh7 cells, luciferase reporter, HCV replication inhibitor project, primary screen (AID 1109); details: Huh7 HCV replicon luciferase reporter, 48 h; higher = more signal;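 note: huh7 hepatoma cells harbouring a luciferase neomycin HCV replicon reporter; luciferase luminescence as measure of HCV replicon replication; test concentration not given here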
[3] = molecular target: Left-right determination factor 2 (Homo sapiens) (UniProt O00292); test: small molecules binding LEFTY2 protein – biochemical, small-molecule microarray, 635 nm fluorescence scan, primary screen (AID 1110); details: higher = more signal
[4] = molecular target: Calmodulin-1 (Homo sapiens) (UniProt P0DP23); test: small molecules binding calmodulin-1 with EGTA – biochemical, small-molecule microarray, Cy5-labelled CALM1, profiling panel (AID 1111); details: Cy5-CALM1 binding fluorescence, higher = more signal;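 note: labelled calmodulin applied in Tris saline Tween buffer holding calcium plus EGTA and DTT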
[5] = molecular target: Calmodulin-1 (Homo sapiens) (UniProt P0DP23); test: small molecules binding Ca-loaded calmodulin-1 – biochemical, small-molecule microarray, Cy5-labelled CALM1, plus calcium, artefact control for SMM control-protein annotation, profiling panel (AID 1112); details: Cy5-CALM1 binding fluorescence, higher = more signal;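 note: score merges spot fluorescence with signal to noise from triplicate slides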
[6] = probe aWnt5a binding to arrayed compounds – biochemical, biotinylated probe, 635/667 nm fluorescence, primary screen (AID 1113); details: small-molecule microarray, higher = more signal;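 note: score merges 667 nm fluorescence intensity with signal-to-noise per printed feature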
[7] = probe aShh binding to arrayed compounds – biochemical, biotinylated probe, 635/667 nm fluorescence, primary screen (AID 1114); details: small-molecule microarray, higher = more signal;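 note: probe is biotin-labelled aShh protein from a stem cell growth factor screen; measures binding of labelled protein to compounds printed on the slide; score merges feature fluorescence at 667 nm with signal-to-noise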
[8] = probe aNog binding to arrayed compounds – biochemical, biotinylated probe, 635/667 nm fluorescence, primary screen (AID 1115); details: small-molecule microarray, higher = more signal;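 note: probe is biotinylated aNog protein used at 0.15 µg/mL for 1 h at 4 C; z-score combines 667 nm fluorescence of each spot with its signal to noise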
[9] = molecular target: Torsin-1A-interacting protein 1 (Homo sapiens) (UniProt Q5JTV8); test: compound microarray binding of lysate hLAP1 – cell lysate, small-molecule microarray, COS7 lysate, 635/667 nm fluorescence, primary screen (AID 1116); details: 635 nm fluorescence, higher = more signal
[10] = molecular target: Alpha-bungarotoxin (Bungarus multicinctus) (UniProt P60615); test: compounds binding labelled alpha-BTX control protein – biochemical, small-molecule microarray, Alexa647 label, 635/667 nm fluorescence, artefact control for SMM control protein annotation, profiling panel (AID 1117); details: alpha-BTX-A647 binding fluorescence, higher = more signal
Albumin (Bos taurus) = Albumin (Bos taurus) (UniProt P02769); test: compounds binding labelled BSA control protein – biochemical, small-molecule microarray, Alexa647 label, 635/667 nm fluorescence, artefact control for SMM control protein annotation, profiling panel (AID 1118); details: BSA-A647 binding, fluorescence 635 nm, higher = more signal;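 note: score merges 667 nm emission intensity and signal-to-noise per printed compound spot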
[11] = probe aXIP binding to arrayed compounds – biochemical, NeuroSMM set, 635/667 nm fluorescence, primary screen (AID 1119); details: small-molecule microarray, higher = more signal, called active from +8 up or from −8 down;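 note: probe is the protein aXip251-270 applied at 1 µg/mL to compound-printed slides; binding of probe to printed compounds measured as 667 nm fluorescence plus signal to noise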
[12] = probe aNOTCH3 binding on compound microarray – biochemical, small-molecule microarray, 635/667 nm fluorescence, primary screen (AID 1120); details: higher = more signal;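 note: probe is a biotin-tagged antibody raised against NOTCH3 rather than NOTCH3 protein; score merges spot fluorescence near 667 nm with spot signal to noise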
[13] = probe aNOTCH2 binding on compound microarray – biochemical, small-molecule microarray, 635/667 nm fluorescence, primary screen (AID 1121); details: higher = more signal;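 note: score merges feature fluorescence read at 667 nm with its signal to noise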
[14] = molecular target: Carbonic anhydrase 2 (Homo sapiens) (UniProt P00918); test: compounds binding carbonic anhydrase 2 – biochemical, small-molecule microarray, Alexa647-labelled CAII, profiling panel (AID 1122); details: CAII-A647 binding fluorescence, higher = more signal
[15] = COS7 lysate on small-molecule microarray, probe aHis, 635 nm (AID 1123); details: COS7 cell lysate, fluorescence, higher = more signal;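 note: z-score combines 667nm fluorescence intensity with signal-to-noise per printed compound spot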
[16] = probe aLAP1 signal on lysate-treated microarray – cell lysate, small-molecule microarray, COS7 lysate, primary screen (AID 1124); details: probe aLAP1, fluorescence, higher = more signal;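 note: lysate comes from COS7 cells expressing LAP1 and is applied at 0.3 µg/mL; score merges spot fluorescence near 667 nm with signal-to-noise over triplicate slides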
Sam68 (KHDRBS1) = test: compounds binding KHDRBS1 protein – biochemical, small-molecule microarray, 635 nm fluorescence, primary screen (AID 1125); details: higher = more signal;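 note: score merges 667 nm channel intensity with signal to noise over triplicate slides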
[17] = tested on: Chordin-like protein 2 (CHRDL2); test: compounds binding chordin-like 2 – biochemical, small-molecule microarray, 635 nm fluorescence, primary screen (AID 1126); details: fluorescence 635 nm, higher = more signal;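 note: printed compound slides probed with Chrdl2 protein at 4 µg/mL for 1 h at 4 C; score merges 667 nm emission intensity with signal to noise over three replicate slides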
[18] = molecular target: Concanavalin-A (Canavalia ensiformis) (UniProt P02866); test: compounds binding concanavalin A lectin – biochemical, small-molecule microarray, Alexa647 label, 635 nm, artefact control for SMM control protein annotation, primary screen (AID 1127); details: ConA-A647 binding fluorescence, higher = more signal;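 note: z combines 667 nm emission intensity with signal-to-noise across three replicate slides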
Concanavalin-A (Canavalia ensiformis), sequence (P02866 whole entry, looked up): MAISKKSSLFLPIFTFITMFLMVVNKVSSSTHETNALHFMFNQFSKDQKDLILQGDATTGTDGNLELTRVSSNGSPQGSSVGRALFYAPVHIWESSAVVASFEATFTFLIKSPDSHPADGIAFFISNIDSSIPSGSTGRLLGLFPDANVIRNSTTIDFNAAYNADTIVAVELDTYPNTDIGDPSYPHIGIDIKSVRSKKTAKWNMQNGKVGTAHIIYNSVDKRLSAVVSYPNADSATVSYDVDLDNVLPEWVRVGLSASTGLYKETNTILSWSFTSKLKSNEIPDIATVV

Left-right determination factor 2 (Homo sapiens), sequence (O00292 whole entry, looked up): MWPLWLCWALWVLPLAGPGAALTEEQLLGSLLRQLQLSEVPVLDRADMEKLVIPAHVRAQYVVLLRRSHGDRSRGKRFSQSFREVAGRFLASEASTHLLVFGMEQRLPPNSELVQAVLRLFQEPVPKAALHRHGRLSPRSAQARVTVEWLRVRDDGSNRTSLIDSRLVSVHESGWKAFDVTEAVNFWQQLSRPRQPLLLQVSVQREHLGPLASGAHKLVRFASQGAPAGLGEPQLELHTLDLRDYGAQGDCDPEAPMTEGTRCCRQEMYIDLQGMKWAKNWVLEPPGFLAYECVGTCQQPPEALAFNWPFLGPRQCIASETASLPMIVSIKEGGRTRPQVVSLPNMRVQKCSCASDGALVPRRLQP
Alpha-bungarotoxin (Bungarus multicinctus), sequence (P60615 whole entry, looked up): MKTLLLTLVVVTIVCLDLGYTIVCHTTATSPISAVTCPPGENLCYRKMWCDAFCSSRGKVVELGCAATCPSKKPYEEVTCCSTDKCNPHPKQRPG
Albumin (Bos taurus), sequence (P02769 whole entry, looked up): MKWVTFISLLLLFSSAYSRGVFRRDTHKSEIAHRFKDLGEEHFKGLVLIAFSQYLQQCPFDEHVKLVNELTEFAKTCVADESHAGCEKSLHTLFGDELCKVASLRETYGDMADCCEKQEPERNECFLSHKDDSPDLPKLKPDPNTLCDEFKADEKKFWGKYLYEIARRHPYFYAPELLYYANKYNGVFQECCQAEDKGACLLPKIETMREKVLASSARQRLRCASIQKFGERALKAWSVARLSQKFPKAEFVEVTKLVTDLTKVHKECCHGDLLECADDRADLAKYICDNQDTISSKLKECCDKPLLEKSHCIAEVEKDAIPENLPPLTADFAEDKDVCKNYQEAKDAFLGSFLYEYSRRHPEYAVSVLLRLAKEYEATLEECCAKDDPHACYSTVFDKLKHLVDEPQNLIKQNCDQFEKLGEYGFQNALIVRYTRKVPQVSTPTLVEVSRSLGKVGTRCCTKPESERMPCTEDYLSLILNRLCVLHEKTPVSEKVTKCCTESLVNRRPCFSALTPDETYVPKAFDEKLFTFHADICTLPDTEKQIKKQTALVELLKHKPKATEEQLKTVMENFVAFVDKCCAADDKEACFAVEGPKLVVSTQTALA
Torsin-1A-interacting protein 1 (Homo sapiens), sequence (Q5JTV8 whole entry, looked up): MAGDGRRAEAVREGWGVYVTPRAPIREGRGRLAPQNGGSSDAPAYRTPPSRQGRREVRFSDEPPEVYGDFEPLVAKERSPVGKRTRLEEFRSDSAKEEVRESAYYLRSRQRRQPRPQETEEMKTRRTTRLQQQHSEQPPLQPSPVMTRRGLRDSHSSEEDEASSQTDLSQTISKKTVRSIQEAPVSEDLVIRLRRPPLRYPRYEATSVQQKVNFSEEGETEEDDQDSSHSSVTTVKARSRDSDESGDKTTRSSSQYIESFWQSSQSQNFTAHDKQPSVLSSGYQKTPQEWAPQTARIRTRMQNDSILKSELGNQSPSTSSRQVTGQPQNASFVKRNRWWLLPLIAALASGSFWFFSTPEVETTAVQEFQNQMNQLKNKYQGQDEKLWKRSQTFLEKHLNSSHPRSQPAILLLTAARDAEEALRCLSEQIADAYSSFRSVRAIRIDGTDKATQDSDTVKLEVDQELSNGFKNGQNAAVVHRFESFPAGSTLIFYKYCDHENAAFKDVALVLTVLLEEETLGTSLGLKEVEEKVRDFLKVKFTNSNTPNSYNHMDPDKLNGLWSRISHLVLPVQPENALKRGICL

Compound	composite z-score [1]	z-score [2]	composite z-score [3]	composite z-score [4]	composite z-score [5]	composite z-score [6]	composite z-score [7]	composite z-score [8]	composite z-score [9]	composite z-score [10]	composite z-score (Albumin (Bos taurus))	composite Z-score [11]	composite z-score [12]	composite z-score [13]	composite z-score [14]	composite z-score [15]	composite z-score [16]	composite z-score (Sam68 (KHDRBS1))	composite z-score [17]	composite z-score [18]
COCCOC(=O)N1C(=O)[C@@]2(c3cc(C#Cc4ccc(OC)cc4)ccc31)[C@H](C(=O)NC[C@H](O)c1ccccc1)[C@H]1C(=O)O[C@H](c3ccccc3)[C@H](c3ccccc3)N1[C@@H]2c1ccc(OCCO)cc1	1.42	-1.52	0.46	1.16	-0.0063	0.0031	0.0469	0.371	1.14	1.53	0.101	-0.014 (inactive)	0.0397	-0.146	0.441	1.72	0.313	1.3	0.195	1.09
C[C@]1(C(=O)NCCN2CCOCC2)c2ccccc2C(=O)N(Cc2cc(F)cc(C(F)(F)F)c2)[C@H]1c1ccc(CO)cc1	1.38	-1.06	-1.37	-0.17	-1.02	-0.148	-0.0222	-0.41	1.88	2.4	0.0744	0.0652 (inactive)	-0.159	-0.0928	0.773	2.18	0.535	0.692	-0.841	0.828
O=C1C2C=CC(C(O)C=Cc3ccc([N+](=O)[O-])cc3)N(Nc3ccccc3)C2C(=O)N1c1ccccc1 (stereo not given)	1.36	-0.486	0.0857	1.37	-0.0507	0.0037	-0.0866	-0.397	0.568	0.742	0.859	0.075 (inactive)	0.346	0.0167	0.713	2.05	0.276	1.24	-0.0982	1.1
[N-]=[N+]=NCc1ccccc1[C@H]1OC(c2ccc(OCCCO)cc2)=N[C@@]1(CCS(=O)(=O)c1ccccc1)C(=O)NCc1ccccc1	1.4	-2.04	0.115	1.65	0.84	0.0253	0.14	0.543	0.804	2.15	0.852	0.421 (inactive)	0.281	0.0323	0.435	1.6	0.0714	1.24	0.187	1.13
C=C(/C(=C/C[C@@H](OC(=O)c1ccncc1)c1cccc(OCCO)c1)c1cnc2ccccc2c1)C(C)C	1.08	-1.96	0.775	0.0848	0.11	0.0215	-0.0769	0.419	1.37	2.57	0.701	0.414 (inactive)	0.178	-0.0689	0.976	1.69	1.38	1.21	1.24	1.2
C=CCNC(=O)[C@@H]1[C@H]2C(=O)O[C@H](c3ccccc3)[C@H](c3ccccc3)N2[C@H](c2ccc(OCCO)cc2)[C@@]12C(=O)N(C(=O)OCCOC)c1ccc(C#CCCO)cc12	1.33	-0.459	0.909	0.88	-0.381	0.0229	-0.0769	-0.519	0.262	1.35	0.474	0.365 (inactive)	0.0422	-0.0677	0.576	1.23	0.659	1.27	0.528	1.11
O=C1C2C=CC(C(O)c3ccc4c(c3)OCO4)N(Nc3ccccc3)C2C(=O)N1c1ccccc1 (stereo not given)	1.36	-0.631	-0.127	1.36	0.174	-0.0286	-0.0904	1.69	0.722	1.05	1.01	0.348 (inactive)	0.345	0.0247	0.468	2.43	0.247	1.29	-0.0766	1.13
COCCOC(=O)N1C(=O)[C@@]2(c3cc(C#CCCO)ccc31)[C@H](C(=O)N1CCCCCCC1)[C@H]1C(=O)O[C@H](c3ccccc3)[C@H](c3ccccc3)N1[C@@H]2c1ccccc1OCCO	1.4	-1.79	1.18	2.73	1.5	0.993	2.38	2.99	3.19	1.85	0.951	3.51 (inactive)	1.46	0.662	0.599	2.89	0.359	1.32	1.14	1.09
COCCCNC(=O)[C@@]1(Sc2ccc(C)cc2)CC(=O)N(Cc2ccccc2Cl)[C@@H]1c1ccc(CO)cc1I	-0.747	-1.94	-1.6	-0.434	0.717	-0.28	0.0115	-0.323	-1.36	-0.659	0.7	-0.0202 (inactive)	-0.145	-0.178	0.809	0.658	-0.47	-1.22	-1.05	-0.556
O=C(NCC(O)CO)[C@@]1(CCS(=O)(=O)c2ccccc2)COC(c2ccc(OCCCO)cc2)=N1 (stereo not given in full)	1.38	-0.119	-0.412	1.25	1.09	0.0944	0.385	1.81	2.48	2.58	0.927	0.538 (inactive)	0.241	0.0342	0.863	3.35	-0.0542	0.679	-0.734	0.572
Cc1ccc(S[C@]2(C(=O)NC(C)C)CC(=O)N(C(C)C)[C@@H]2c2ccc(CO)cc2I)cc1	0.973	-1.75	-0.485	0.198	-0.114	-0.104	0.216	-0.327	0.322	-0.174	0.41	-0.283 (inactive)	-0.0647	-0.0686	0.326	1.32	0.366	1.12	-0.598	-0.0097
